Experimental data: ChEMBL document CHEMBL1961873, “Compounds: GSK PKIS; Assays: Nanosyn kinase panel” (2012)

Legend:
[1] = target: Casein kinase I isoform gamma-2 (Homo sapiens) (UniProt P78368); settings: at 1 µM
[2] = target: Casein kinase I isoform gamma-3 (Homo sapiens) (UniProt Q9Y6M4); settings: at 0.1 µM
[3] = target: Casein kinase I isoform gamma-3 (Homo sapiens) (UniProt Q9Y6M4); settings: at 1 µM
[4] = target: Cyclin-dependent kinase 1 (Homo sapiens) (UniProt P06493); settings: at 0.1 µM
[5] = target: Cyclin-dependent kinase 1 (Homo sapiens) (UniProt P06493); settings: at 1 µM
[6] = target: Cyclin-dependent kinase 2 (Homo sapiens) (UniProt P24941); settings: at 0.1 µM
[7] = target: Cyclin-dependent kinase 2 (Homo sapiens) (UniProt P24941); settings: at 1 µM
[8] = target: Cyclin-dependent kinase 2 (Homo sapiens) (UniProt P24941); settings: at 0.1 µM; remark: listed apart in the source
[9] = target: Cyclin-dependent kinase 2 (Homo sapiens) (UniProt P24941); settings: at 1 µM; remark: listed apart in the source
[10] = target: CDK3/Cyclin E (Homo sapiens) (UniProt P24864+Q00526); settings: at 0.1 µM;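 note: reported percentages are mean inhibition values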
Sequence of CDK3/Cyclin E (Homo sapiens) (P24864 whole entry, looked up): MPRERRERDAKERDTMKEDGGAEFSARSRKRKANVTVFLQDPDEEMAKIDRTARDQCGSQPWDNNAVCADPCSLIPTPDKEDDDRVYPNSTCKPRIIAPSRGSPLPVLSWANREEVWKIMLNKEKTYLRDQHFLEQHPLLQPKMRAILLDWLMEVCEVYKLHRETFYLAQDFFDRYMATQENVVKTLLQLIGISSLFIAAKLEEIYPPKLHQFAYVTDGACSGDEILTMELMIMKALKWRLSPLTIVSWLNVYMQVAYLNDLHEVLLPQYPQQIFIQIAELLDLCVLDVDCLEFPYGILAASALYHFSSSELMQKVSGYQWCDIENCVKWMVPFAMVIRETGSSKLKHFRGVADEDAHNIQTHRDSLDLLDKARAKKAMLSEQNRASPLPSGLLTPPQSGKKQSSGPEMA
Sequence of CDK3/Cyclin E (Homo sapiens) (Q00526 whole entry, looked up): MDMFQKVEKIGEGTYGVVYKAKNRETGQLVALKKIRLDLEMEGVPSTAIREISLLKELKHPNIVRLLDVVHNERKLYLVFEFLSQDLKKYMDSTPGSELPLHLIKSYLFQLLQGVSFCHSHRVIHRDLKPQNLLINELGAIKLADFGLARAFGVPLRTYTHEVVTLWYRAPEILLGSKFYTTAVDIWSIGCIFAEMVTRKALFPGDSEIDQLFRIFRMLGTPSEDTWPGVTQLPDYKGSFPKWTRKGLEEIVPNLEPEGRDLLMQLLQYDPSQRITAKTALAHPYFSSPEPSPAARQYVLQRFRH

Sequence of Casein kinase I isoform gamma-2 (Homo sapiens) (P78368 whole entry, looked up, canonical isoform): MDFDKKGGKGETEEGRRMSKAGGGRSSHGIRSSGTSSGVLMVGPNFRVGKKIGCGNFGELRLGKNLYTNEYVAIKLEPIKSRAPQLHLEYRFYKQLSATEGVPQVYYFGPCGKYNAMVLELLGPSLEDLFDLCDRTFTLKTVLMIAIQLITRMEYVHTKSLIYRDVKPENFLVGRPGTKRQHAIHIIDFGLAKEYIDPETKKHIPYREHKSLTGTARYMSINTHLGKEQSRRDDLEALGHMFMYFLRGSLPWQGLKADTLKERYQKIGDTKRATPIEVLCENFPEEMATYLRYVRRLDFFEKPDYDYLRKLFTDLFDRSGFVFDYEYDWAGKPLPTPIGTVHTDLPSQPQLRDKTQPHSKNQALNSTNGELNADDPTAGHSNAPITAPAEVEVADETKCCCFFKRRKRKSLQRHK
Sequence of Casein kinase I isoform gamma-3 (Homo sapiens) (Q9Y6M4 whole entry, looked up, canonical isoform): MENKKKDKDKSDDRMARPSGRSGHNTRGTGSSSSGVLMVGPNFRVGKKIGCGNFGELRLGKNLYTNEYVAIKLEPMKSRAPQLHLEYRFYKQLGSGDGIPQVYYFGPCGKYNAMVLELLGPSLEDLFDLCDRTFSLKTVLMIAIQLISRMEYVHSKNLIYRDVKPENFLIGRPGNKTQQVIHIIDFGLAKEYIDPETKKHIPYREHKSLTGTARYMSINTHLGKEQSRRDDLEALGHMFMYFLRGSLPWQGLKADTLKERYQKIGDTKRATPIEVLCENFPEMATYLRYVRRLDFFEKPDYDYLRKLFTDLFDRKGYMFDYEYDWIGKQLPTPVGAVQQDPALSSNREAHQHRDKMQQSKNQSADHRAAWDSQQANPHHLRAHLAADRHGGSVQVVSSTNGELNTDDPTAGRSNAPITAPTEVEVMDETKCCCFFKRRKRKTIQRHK
Sequence of Cyclin-dependent kinase 1 (Homo sapiens) (P06493 whole entry, looked up): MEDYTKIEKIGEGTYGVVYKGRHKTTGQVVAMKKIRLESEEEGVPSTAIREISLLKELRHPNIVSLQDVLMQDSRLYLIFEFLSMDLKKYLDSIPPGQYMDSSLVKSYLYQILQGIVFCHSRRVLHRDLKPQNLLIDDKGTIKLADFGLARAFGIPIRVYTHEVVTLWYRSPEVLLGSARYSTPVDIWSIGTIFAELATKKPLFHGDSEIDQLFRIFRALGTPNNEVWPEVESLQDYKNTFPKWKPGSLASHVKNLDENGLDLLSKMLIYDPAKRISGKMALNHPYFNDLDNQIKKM

SMILES | inhibition [1] | inhibition [2] | inhibition [3] | inhibition [4] | inhibition [5] | inhibition [6] | inhibition [7] | inhibition [8] | inhibition [9] | inhibition [10]
NS(=O)(=O)c1ccc(Nc2cc(-c3cccc(O)c3)n[nH]2)cc1 | 5.96% | 7.49% | 2.14% | 2.03% | 12.9% | 16.7% | 78.1% | 16.5% | 56% | 5.95%
O=S(=O)(CCOCc1ccc(-c2ccc3ncnc(Nc4ccc(OCc5cccc(F)c5)c(Cl)c4)c3c2)o1)c1ccccc1 | 1.75% | 0.25% | 0.46% | 3.78% | 4.97% | 2.29% | 2.76% | 4.07% | 6.29% | -0.59%
NC(=O)c1sc(-n2cnc3ccccc32)cc1OCc1ccccc1Br | 5.04% | 2.52% | 3.56% | 4.32% | 6.19% | 7.43% | 5.68% | 4.88% | 8.08% | -2.25%
CC(C)c1ccc2c(c1)NC(=O)/C2=N/Nc1ccc(S(N)(=O)=O)cc1 | 0.09% | 1.05% | 0.02% | 2.52% | 6.84% | 5.99% | 28.9% | 3.16% | 18.9% | 1.54%
COc1ccc(-c2nn3ncccc3c2-c2ccnc(Nc3cccc(C(F)(F)F)c3)n2)cc1 | 2.2% | 2.44% | 1.71% | 0.53% | 1.61% | 0.03% | 1.83% | 2.35% | 4.1% | 0.68%
CC(C)c1ccc(Nc2nccc(-c3cnn4ncccc34)n2)cc1 | 24.9% | 1.13% | 13.6% | 21.5% | 64% | 19.8% | 78.7% | 22.8% | 64.5% | 1.82%
O=C(Nc1ccc(Oc2ccc3[nH]c(NC(=O)c4ccco4)nc3c2)cc1)Nc1cc(C(F)(F)F)ccc1F | -2.38% | -2.82% | -2.32% | -5.04% | -3.69% | -3.1% | 3.18% | -4.34% | -4% | -0.43%
CN(c1ccc(NC(=O)Nc2ccc(OC(F)(F)F)cc2)cc1)c1ccnc(Nc2cccc(S(N)(=O)=O)c2)n1 | 2.66% | 1.74% | 2.37% | -0.1% | 5.09% | 0.55% | 14.4% | 1.2% | 7.47% | -0.62%
CS(=O)(=O)CCNCc1nc(-c2ccc3ncnc(Nc4ccc(OCc5cccc(C(F)(F)F)c5)cc4)c3c2)cs1 | 1.13% | 0.51% | -0.03% | 2.33% | 2.13% | 1.96% | -0.45% | 1.42% | 0.41% | -1.59%
Nc1nccc(-c2c(-c3ccc(F)cc3)nn3cc(C(F)(F)F)ccc23)n1 | 1.13% | 0.79% | 1.7% | 1.22% | 0.47% | -0.36% | -2.27% | -0.77% | 0.2% | -0.58%
ON=C1CCc2cc(-c3nc(C4CCNCC4)[nH]c3-c3ccncc3)ccc21 | 1.04% | 1.01% | 0.07% | 0.23% | 2.04% | 0.63% | -0.53% | 1.2% | 2.51% | 2.27%
COc1cc(/C=N/Nc2ncnc3c2cnn3C(C)C)ccc1O | 0.8% | 1.47% | 2.79% | 11.8% | 47.9% | 7.48% | 46.5% | 6.02% | 32.4% | 6.53%
CN(C)C(=O)O[C@@H]1CN[C@@H](C#Cc2cc3ncnc(Nc4ccc(OCc5cccc(F)c5)c(Cl)c4)c3s2)C1 | 5.93% | 0.73% | 5.49% | 0.38% | 0.19% | 0.82% | 7.43% | 0.72% | 1.06% | 3.66%
CCS(=O)(=O)c1ccc(OC)c(Nc2nccc(N(C)c3ccc4c(C)n[nH]c4c3)n2)c1 | 4.44% | 3.36% | 3.45% | 0.39% | 1.28% | 1.59% | 3.06% | 2.45% | 3.56% | 0.61%
OCc1ccc(-c2nc(-c3ccccn3)c(-c3ccc4c(c3)OCO4)[nH]2)cc1 | 4.06% | 3.67% | 4.78% | 0.21% | 1.4% | 1.49% | -2.92% | 3.56% | 4.52% | 1.69%
C[C@@H](Oc1cc(-n2cnc3ccc(OCC4CCN(C)CC4)cc32)sc1C(N)=O)c1ccccc1C(F)(F)F | -3.37% | -1.08% | -3.59% | 2.12% | 3.02% | -0.78% | 2.52% | -0.93% | 0.83% | -1.54%
COc1cc2ncn(-c3cc(OCc4ccccc4S(C)(=O)=O)c(C#N)s3)c2cc1OC | 3.78% | 2.68% | 2.61% | 1.59% | 6.07% | 2.46% | 5.28% | 4.39% | 5.94% | 0.41%
